We go through eight compounds from PubChem BioAssay (NCATS).

Results filed as inconclusive are left out. A call without a number means that no potency is given here. A number with no mark means an inactive call. Calls of active or inactive are those of the source. Calls come from the whole dose curve; as a rule, active = well fitted cell-killing curve with a large enough effect; inconclusive = small, poorly fitted or top-dose-only effect, or effect the other way; inactive = no such curve, though single readings can be large or run the other way.
Potency is the fitted concentration of half-maximal effect.

This assay in a line: Viability qHTS for spleen associated tyrosine kinase inhibitor (SYKi) naive MV4-11 cells (AID 1963823). Note: nearly all actives have a fitted effect of over 40% in size. The conditions noted are these: MV4-11 AML viability, CellTiter-Glo luminescence, 72 h; series mostly up to 45 µM. An outline of the steps: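 Read-out: CellTiter-Glo luminescence. Exposure: 72 hr, 37 C, 5% CO2, 95% humidity. Cells: MV4-11 without SYK inhibitor history, 500/well, qHTS format.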
A general note: qHTS replaces the single test concentration by a dilution series.
Turning to `OC[C@H]1O[C@@H](OCc2ccccc2)[C@H](O[C@@H]2OC[C@@H](O)[C@H](O)[C@H]2O)[C@@H](O)[C@@H]1O`, the Potency result was “inactive”.

On to `CSc1cc2c(s1)c1cnn(Cc3ccccc3F)c(=O)c1n2C`, for which the Potency entry is “inactive”.

Turning to `CC1(C)CC[C@]2(C(=O)O[C@@H]3O[C@H](CO)[C@@H](O)[C@H](O)[C@H]3O)CC[C@]3(C)C(=CCC4[C@@]5(C)CC[C@H](O[C@@H]6O[C@H](C(=O)O)[C@@H](O[C@@H]7O[C@H](CO)[C@@H](O)[C@H](O)[C@H]7O)[C@H](O)[C@H]6O[C@@H]6O[C@H](CO)[C@@H](O)[C@H](O)[C@H]6O)C(C)(C)C5CC[C@]43C)C2C1` (stereo partly drawn), the viability (% of control) is 93% [at 9.25 µM].

Take `CC(=O)OC1C[C@]2(C)C(O)CC(C)=C[C@H](OC(=O)c3ccc(O)cc3)C2[C@]1(O)C(C)C` (stereo partly drawn): the Potency result was “inactive”.

Take `O=S(=O)(NCc1cccc2ccccc12)c1cc(Cl)c(Oc2cccc(N3CCNCC3)c2)s1`: the Potency is 2.59 µM (active).

As to `CC1(C)CC[C@]2(C(=O)O[C@@H]3O[C@H](CO)[C@@H](O)[C@H](O)[C@H]3O)CC[C@]3(C)C(=CCC4[C@@]5(C)CC[C@H](OC6OC(C(=O)O)C(OC7OC(CO)C(O)C(O)C7O)C(O)C6O)C(C)(C)C5CC[C@]43C)C2C1` (stereo partly drawn), the viability (% of control) was 86.6% [at 9.25 µM].

Take `O=C(Nc1ccc(Cl)cc1)C1CCCN(C(=O)c2cccc(-c3ccco3)c2)C1` (stereo not drawn): the Potency is 8.2 µM (active).

For `CCC(CC)(NC(=O)C(C)C)C(=O)N[C@@H](CCCN=C(N)N)C(=O)NC1(C(=O)NC(c2ccc(F)cc2)c2ccc(F)cc2)CCCC1`, the Potency entry is “inactive”.
